Among the data in PubChem BioAssay are composite z-score and z-score values, retold here.

Experiment [1] has as its system PRMT1 (protein arginine N-methyltransferase 1). Put plainly: small molecules binding arginine methyltransferase PRMT1 – biochemical, small-molecule microarray, 635 nm fluorescence, primary screen (AID 1088).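 Further: binding of Prmt1 protein to compounds spotted on small-molecule microarray slides.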 Conditions: higher = more signal.
Experiment [2] can be described thus: growth effects on S. cerevisiae YJM789 – YJM789 clinical isolate, OD600, 24 h, basal, primary screen (AID 1089).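 Further: growth of clinical yeast isolate S. cerevisiae YJM 789 seeded 1000 cells per well; test concentration not given here.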 Conditions: higher = more signal, called active from +8 up or from −8 down.
A short description of experiment [3]: S. pombe growth modifiers, basal conditions – strain 972, OD600, 24 h, no modulator, primary screen (AID 1090).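 Further: basal condition with compound alone and no growth modifier present; test concentration not given here.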 Conditions: S. pombe 972 growth, higher = more signal, called active from +8 up or from −8 down.
Experiment [4] is described as follows: budding yeast growth modifiers under rapamycin – strain BY4716, OD600, 96 h, primary screen (AID 1091). Further: test concentration not given here. To be noted: S. cerevisiae BY4716 + rapamycin, higher = more signal, called active from +8 up or from −8 down.
The target in experiment [5] is Torsin-1A-interacting protein 2 (Homo sapiens) (UniProt Q8NFQ8). Put plainly: small molecules binding lysate-expressed LULL1 – cell lysate, human LULL1 lysate, 635/667 nm fluorescence, primary screen (AID 1092).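 Further: probe is lysate of COS7 cells overexpressing human LULL1; score merges per-feature 667 nm fluorescence with signal-to-noise.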 To be noted: small-molecule microarray, hLULL1 lysate binding, 635 nm fluorescence; higher = more signal.
Torsin-1A-interacting protein 2 (Homo sapiens), sequence (Q8NFQ8 whole entry, looked up): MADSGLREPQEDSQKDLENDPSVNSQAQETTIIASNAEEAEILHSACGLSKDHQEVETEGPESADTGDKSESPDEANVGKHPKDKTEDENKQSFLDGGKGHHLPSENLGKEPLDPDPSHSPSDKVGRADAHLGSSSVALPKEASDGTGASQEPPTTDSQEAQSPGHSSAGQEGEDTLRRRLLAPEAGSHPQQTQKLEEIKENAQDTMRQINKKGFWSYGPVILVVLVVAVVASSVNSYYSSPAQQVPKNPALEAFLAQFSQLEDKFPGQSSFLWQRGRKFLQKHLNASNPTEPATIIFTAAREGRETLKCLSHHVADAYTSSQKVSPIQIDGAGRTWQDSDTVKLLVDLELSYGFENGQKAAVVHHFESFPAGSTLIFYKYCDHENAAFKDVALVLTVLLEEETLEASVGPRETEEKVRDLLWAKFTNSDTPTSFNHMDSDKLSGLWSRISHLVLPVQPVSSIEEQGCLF
Experiment [6] in a line: optical density change of DRC41 E. coli – strain DRC41, OD650, 24 h, E. coli filamentation project, primary screen (AID 1093).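 Further: MC1000 strain lacking acrAB efflux and sulA so SOS filamentation is blocked; test concentration not given here.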 Conditions: E. coli DRC41 growth, higher = more signal, called active from +8 up or from −8 down.
Experiment [7] in a line: probe aLefty2 binding to arrayed compounds – biochemical, biotinylated probe, 635/667 nm fluorescence, primary screen (AID 1094).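 Further: score merges spot fluorescence near 667 nm with spot signal-to-noise ratio.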 Conditions: small-molecule microarray, higher = more signal.
For experiment [8], the system named is Noggin (protein binding on small-molecule microarray). The experiment can be described thus: small molecules binding Noggin protein – biochemical, 635/667 nm fluorescence, primary screen (AID 1095).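 Further: score merges 667 nm feature fluorescence with signal to noise over triplicate slides.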 Conditions: 635 nm fluorescence, higher = more signal.
Experiment [9] addresses Neurogenic locus notch homolog protein 3 (Homo sapiens) (UniProt Q9UM47). The experiment can be described thus: small molecules binding NOTCH3 protein – biochemical, 635/667 nm fluorescence, primary screen (AID 1096). To be noted: small-molecule microarray, 635 nm fluorescence, higher = more signal.
Experiment [10] in a line: probe aEGFR binding to arrayed compounds – biochemical, biotinylated probe, 635/667 nm fluorescence, primary screen (AID 1097).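 Further: probe is a biotinylated anti-EGFR antibody binding compounds printed on slides; score combines fluorescence near 667 nm and signal to noise of each spot.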 To be noted: small-molecule microarray, higher = more signal.

Each structure is given as a SMILES string. Calls of active or inactive are those of the source.

Neurogenic locus notch homolog protein 3 (Homo sapiens), sequence (Q9UM47 whole entry, looked up): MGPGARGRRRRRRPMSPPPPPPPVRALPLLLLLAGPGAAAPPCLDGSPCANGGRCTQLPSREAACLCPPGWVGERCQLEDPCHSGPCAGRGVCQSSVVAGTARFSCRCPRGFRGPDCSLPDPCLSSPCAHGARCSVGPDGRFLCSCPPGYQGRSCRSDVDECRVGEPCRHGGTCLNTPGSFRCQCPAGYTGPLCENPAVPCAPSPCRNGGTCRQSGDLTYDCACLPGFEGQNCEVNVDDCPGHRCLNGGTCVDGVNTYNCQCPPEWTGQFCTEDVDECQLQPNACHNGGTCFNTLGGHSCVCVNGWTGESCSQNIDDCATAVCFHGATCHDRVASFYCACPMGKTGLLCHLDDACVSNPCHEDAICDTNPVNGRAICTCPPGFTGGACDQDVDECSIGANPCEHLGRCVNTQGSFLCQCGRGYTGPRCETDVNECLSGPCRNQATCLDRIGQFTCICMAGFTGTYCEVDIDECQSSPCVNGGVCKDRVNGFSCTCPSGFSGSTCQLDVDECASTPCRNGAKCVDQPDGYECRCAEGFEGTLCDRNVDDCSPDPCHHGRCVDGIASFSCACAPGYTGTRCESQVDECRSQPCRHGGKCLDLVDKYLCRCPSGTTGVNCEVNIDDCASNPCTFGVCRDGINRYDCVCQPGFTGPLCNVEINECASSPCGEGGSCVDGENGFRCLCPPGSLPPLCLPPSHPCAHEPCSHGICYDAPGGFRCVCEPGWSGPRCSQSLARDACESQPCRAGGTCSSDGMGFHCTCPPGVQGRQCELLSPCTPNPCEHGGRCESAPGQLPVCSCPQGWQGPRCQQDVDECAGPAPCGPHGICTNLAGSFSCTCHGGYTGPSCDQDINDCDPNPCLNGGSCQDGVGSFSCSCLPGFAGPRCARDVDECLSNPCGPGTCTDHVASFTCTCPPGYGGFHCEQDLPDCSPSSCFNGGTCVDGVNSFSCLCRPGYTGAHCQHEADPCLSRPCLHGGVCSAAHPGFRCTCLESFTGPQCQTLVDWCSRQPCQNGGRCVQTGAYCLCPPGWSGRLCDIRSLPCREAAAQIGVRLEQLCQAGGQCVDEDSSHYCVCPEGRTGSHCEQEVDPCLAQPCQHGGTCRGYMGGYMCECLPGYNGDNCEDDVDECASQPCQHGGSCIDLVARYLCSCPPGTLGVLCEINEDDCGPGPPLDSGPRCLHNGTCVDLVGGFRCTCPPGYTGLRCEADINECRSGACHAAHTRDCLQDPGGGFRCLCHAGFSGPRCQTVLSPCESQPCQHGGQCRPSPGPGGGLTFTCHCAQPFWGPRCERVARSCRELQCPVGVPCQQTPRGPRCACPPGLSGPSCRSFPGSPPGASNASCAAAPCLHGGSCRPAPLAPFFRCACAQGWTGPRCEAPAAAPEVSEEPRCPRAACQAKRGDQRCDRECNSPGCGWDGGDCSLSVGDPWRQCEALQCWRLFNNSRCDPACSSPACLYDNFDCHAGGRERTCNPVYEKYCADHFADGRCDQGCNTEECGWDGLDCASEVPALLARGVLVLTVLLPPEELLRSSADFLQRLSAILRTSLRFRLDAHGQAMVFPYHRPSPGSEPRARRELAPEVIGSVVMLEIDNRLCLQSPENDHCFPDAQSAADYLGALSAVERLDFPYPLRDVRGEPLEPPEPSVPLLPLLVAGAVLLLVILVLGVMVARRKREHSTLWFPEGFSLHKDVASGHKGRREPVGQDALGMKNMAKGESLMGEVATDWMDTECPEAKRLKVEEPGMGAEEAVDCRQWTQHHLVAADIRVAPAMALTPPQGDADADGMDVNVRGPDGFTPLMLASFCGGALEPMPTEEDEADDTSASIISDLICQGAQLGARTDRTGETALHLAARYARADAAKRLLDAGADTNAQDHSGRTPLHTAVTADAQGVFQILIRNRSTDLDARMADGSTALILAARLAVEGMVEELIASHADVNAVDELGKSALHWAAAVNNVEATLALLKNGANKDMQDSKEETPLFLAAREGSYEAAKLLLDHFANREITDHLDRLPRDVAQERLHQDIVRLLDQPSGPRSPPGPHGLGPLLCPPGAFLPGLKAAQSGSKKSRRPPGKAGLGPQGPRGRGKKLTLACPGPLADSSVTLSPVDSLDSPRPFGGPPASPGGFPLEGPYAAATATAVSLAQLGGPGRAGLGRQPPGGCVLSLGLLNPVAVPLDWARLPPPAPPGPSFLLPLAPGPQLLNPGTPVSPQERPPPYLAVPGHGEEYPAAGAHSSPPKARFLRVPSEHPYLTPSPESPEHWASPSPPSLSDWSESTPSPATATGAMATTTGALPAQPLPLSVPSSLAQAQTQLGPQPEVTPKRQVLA

As for `[N-]=[N+]=NCc1ccccc1[C@H]1OC(c2ccc(OCCCO)cc2)=N[C@@]1(Cc1ccccc1N=[N+]=[N-])C(=O)N1CCOCC1`, the composite z-score is 1.58 in [1]; 3.36 in experiment [5]; -0.0133 in experiment [7]; 0.123 in experiment [8]; 1.11 in experiment [9]; -0.0031 in experiment [10]. Also, the z-score is -0.8 (inactive) in experiment [2], 1.23 (inactive) in experiment [3], 4.53 (inactive) in [4] and 0.175 (inactive) in experiment [6].

In the case of `C=C[C@@H](CO)NS(=O)(=O)c1ccc(Br)cc1`, the composite z-score in experiment [1] is -0.635; in experiment [5], -0.361; in experiment [7] it was -0.24; in experiment [8], -0.275; in [9], -1.85; in [10], -0.164. Besides, the z-score in experiment [2] was -3.08 (inactive); in experiment [3] it was -3.63 (inactive); in experiment [4], -1.27 (inactive); in [6] it was 3.54 (inactive).

As for `O=C1NC(=O)C2C1C=CC(C(O)c1ccc(F)cc1)N2Nc1ccc(Cl)cc1Cl` (stereo not given), the composite z-score was 0.589 in experiment [1]; 3.02 in experiment [5]; 0.096 in experiment [7]; -0.749 in experiment [8]; 0.14 in experiment [9]; -0.123 in [10]. The z-score in experiment [2] was -25.3 (active); in experiment [3] it was -7.26 (inactive); in experiment [4], -0.0449 (inactive); in [6] it was -1.3 (inactive).

For the compound `O=C1O[C@@H](c2ccccc2)[C@@H](c2ccccc2)N2[C@@H](c3ccc(OCCO)cc3)[C@]3(C(=O)Nc4ccc(C#CC5=CCCCC5)cc43)[C@@H](C(=O)Nc3nc4ccccc4s3)[C@H]12`, the composite z-score in [1] was 1.56; in experiment [5], 1.86; in [7], -0.673; in [8], 1.11; in [9], 1.02; in experiment [10], -0.0613. Moreover, the z-score was 2.22 (inactive) in [2], 1.59 (inactive) in experiment [3], 1.57 (inactive) in experiment [4] and -0.124 (inactive) in experiment [6].

With `O=C(c1ccccc1)N1Cc2ccccc2C[C@@]2(N=C(c3ccc(OCCCO)cc3)O[C@H]2c2ccccc2)C1=O`, the composite z-score in [1] was 1.54; in experiment [5], 2.81; in experiment [7], -0.0982; in experiment [8], 1.73; in experiment [9] it was 1.09; in experiment [10], 0.024. Further, the z-score was -0.68 (inactive) in experiment [2], -10.3 (active) in experiment [3], 5.51 (inactive) in experiment [4] and -0.231 (inactive) in [6].

In the case of `COC(=O)[C@@]1(Cc2ccc(F)cc2)[C@H]2c3cc(C(=O)N4CCCC4)n(Cc4ccc(OC(F)(F)F)cc4)c3C[C@H]2CN1C(=O)c1ccccc1`, the composite z-score is -1.08 in [1]; 2.1 in experiment [5]; -0.0238 in [7]; -1.2 in experiment [8]; -1.23 in experiment [9]; -0.0472 in [10]. Further, the z-score in experiment [2] is 0.646 (inactive); in experiment [3] it was 0.693 (inactive); in [4], -0.16 (inactive); in experiment [6], -1.01 (inactive).

For the compound `CCCCN1CC=CC23O[C@@H]4C=CCCOC(=O)C4[C@H]2C(=O)N(CCO)[C@@H]3C1=O` (stereo not given in full), the composite z-score was -0.0141 in experiment [1]; -0.248 in [5]; -0.182 in experiment [7]; 0.132 in [8]; -0.414 in experiment [9]; -0.167 in experiment [10]. For the same compound, the z-score in experiment [2] was -0.207 (inactive); in experiment [3], -0.492 (inactive); in experiment [4], -0.19 (inactive); in experiment [6], 1.5 (inactive).

Turning to `CC1(C)OB(/C=C\CC(OC(=O)c2ccncc2)c2ccccc2)OC1(C)C` (stereo not given), the composite z-score in [1] was -0.477; in experiment [5], 0.962; in [7], 1.22; in experiment [8], -1.92; in [9], -1.73; in experiment [10] it was -0.244. Moreover, the z-score in [2] was -1.7 (inactive); in experiment [3] it was -1.3 (inactive); in experiment [4] it was 1.99 (inactive); in experiment [6] it was 1.04 (inactive).

`C=C(C(=O)CC[C@@H](OC(=O)c1cccnc1)c1cccc(OCCO)c1)C(C)C`: the composite z-score in experiment [1] is 0.271; in experiment [5] it was -0.826; in [7], -0.0962; in experiment [8], 0.597; in [9], 0.144; in experiment [10], 0.0391. Also, the z-score is -1.11 (inactive) in [2], -0.0738 (inactive) in experiment [3], 1.04 (inactive) in [4] and 1.12 (inactive) in experiment [6].

Turning to `CCCCCCc1nc(Cc2cc(OC)c(OC)c(OC)c2)c(C)c2c1[Si](C(C)C)(C(C)C)OC2`, the composite z-score is 0.829 in experiment [1]; 0.377 in experiment [5]; -0.0487 in [7]; -0.0156 in experiment [8]; -0.143 in [9]; 0.0172 in experiment [10]. Moreover, the z-score was -0.42 (inactive) in experiment [2], -1.61 (inactive) in experiment [3], -0.0746 (inactive) in experiment [4] and 1.59 (inactive) in [6].

On to `COCCOC(=O)N1C(=O)[C@@]2(c3cc(C#CCNC(N)=O)ccc31)[C@H](c1ccccc1OCCO)N1[C@H](c3ccccc3)[C@H](c3ccccc3)OC(=O)[C@H]1[C@@H]2C(=O)N1CCCCCCC1`, for which the composite z-score in experiment [1] is 1.49; in [5] it was 1.79; in experiment [7] it was 0.365; in [8], 0.911; in [9], 1.11; in experiment [10] it was -0.0121. The z-score in experiment [2] was 0.221 (inactive); in experiment [3], 0.47 (inactive); in experiment [4], 2.37 (inactive); in [6], -0.515 (inactive).
